KB-V1 cytotox = KB-V1 MDR subline cytotoxicity | AID 1347076 | Potency, µM (top dose mostly 46.1 µM), actives largely listed as cytotoxic | KB-V1 MDR cells viability, CellTiter-Glo, 72 h | hit rate 3.4% among 400,000; further: nearly all actives have a fitted effect of over 60% in size
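KB-V1 cells (P-gp-expressing MDR subline of KB-3-1) in phenol-red-free DMEM with 10% FBS were exposed to library compounds over a concentration series for 72 h at 37 degrees C. Viability read by CellTiter-Glo luminescence; concentration-effect curves fitted after normalization.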
HT1080 IDH1KD tx = HT-1080 IDH1 knockdown cell toxicity (counter line); HT-1080 IDH1 knockdown viability, ATP luminescence, 48 h; Potency, µM (highest dose often 46.1 µM), usual class: cytotoxic; hit rate 2% among 360,000; AID 686971
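Knockdown cells (IDH1KD HT-1080) received compounds 2 h after plating at 750 cells/well and were kept 48 h at 37 °C in 5% FBS RPMI. A CellTiter-Glo luminescence read gave % activity for curve fitting.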
HT1080-NT tox = kills 2HG-producing HT-1080-NT fibrosarcoma cells; HT-1080-NT fibrosarcoma viability, CellTiter-Glo ATP luminescence, 48 h; Potency, µM (doses to about 46.1 µM), usual class: cytotoxic; hit rate 1.6% among 360,000; AID 686970;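 further: NT is the 2HG producing partner of a matched IDH1 knockdown line; nearly all actives have a fitted effect of over 55% in size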
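HT-1080-NT; 750 cells/well; 5% FBS RPMI; 48 h compound, 37 degrees C; CellTiter-Glo luminescence; curve fitting and curve-class assignment.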
KB-3-1 tox = KB-3-1 parental cell cytotoxicity; KB-3-1 viability, CellTiter-Glo ATP luminescence, 72 h; Potency, µM (series often up to 46.1 µM), hits mostly cytotoxic; hit rate 1.4% among 400,000; further: nearly all actives have a fitted effect of over 60% in size
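Here the drug-naive KB-3-1 line serves as comparator for MDR sub-line selectivity; cells received compound titrations, 72 h at 37 °C, then CellTiter-Glo readout.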
A number is an active result; . = inactive; ? = inconclusive; / = no result given. Sampled rows, rich in hits. Any-hit rate of the full collection: about 5.7%. The call rests on the fitted dose curve; in most records, active means well fitted curve in the direction sought with a large enough effect; inconclusive means small, poorly fitted or top-dose-only effect, or another doubt; inactive means no such curve, though single readings can be large; an effect the other way counts as inactive or inconclusive.

SMILES	KB-V1 cytotox	HT1080 IDH1KD tx	HT1080-NT tox	KB-3-1 tox
COc1ccccc1NS(=O)(=O)c1ccc(NN=C2CCCC2)c([N+](=O)[O-])c1	2.9µM	.	.	.
CN(C)c1ccc(C=c2c3ccccc3n3c2cc(-c2ccc(Cl)cc2)[n+]3C)cc1	.	?	?	7.3µM
CCNC(=S)N/N=C/c1cccc(C)c1	.	.	.	.
Cc1ccc(C)c(Oc2cc(NC(=O)CCCn3nc(C)c([N+](=O)[O-])c3C)cc([N+](=O)[O-])c2)c1	10µM	?	16µM	?
CC(=O)Nc1cccc(OCCCNC(=O)c2ccc(C(C)(C)C)cc2)c1	.	15µM	?	?
CCOc1ccc(C2C(C(N)=O)=C(C)Nc3nc(SCc4ccccc4)nn32)cc1 (configuration not stated)	.	/	/	.
CC(=O)c1c(C)oc2c1C(=O)c1ccccc1C2=O	6.5µM	.	.	?
COc1ccc(S(=O)(=O)Nc2cc3c(cc2C(C)=O)OCO3)cc1	?	18µM	?	7.3µM
CCC1(OC(=O)CN(C)C)C(=O)OCc2c1cc1n(c2=O)Cc2cc3c(N)cccc3nc2-1 (configuration not stated)	2.9µM	7.3µM	7.3µM	?
COc1ccc(C(=O)NCCc2cc3c(OC)ccc(OC)c3[nH]c2=O)cc1OC	?	.	?	.
CCOC(=O)N1CCC(NC(=O)C2CCN(C(=O)c3cc4oc(C)cc4n3Cc3c(F)cccc3Cl)CC2)CC1	.	.	.	?
O=C(COc1ccc(Br)cc1)NCCCNC(=O)c1cccnc1	.	10µM	?	.
O=[N+]([O-])c1ccc(Nc2nc(N/N=C/c3cccc(F)c3)nc(N3CCCC3)n2)cc1	.	.	.	.
Cc1ccc(/C=C/c2ccc(=O)n(Cc3ccc(F)cc3)n2)cc1	.	?	.	.
CCNc1nc(C#N)nc(N2CCOCC2)n1	.	/	/	.
CCN1C(=O)C(Cc2nc3ccccc3c(=O)n2-c2cccc(C)c2)c2ccccc21 (configuration not stated)	.	/	/	.
CC/C(=N\NC(=O)c1c(-c2ccccc2)noc1C)c1ccc(C)o1	13µM	.	.	.
Cc1ccccc1-c1nc2scc(CCNS(=O)(=O)c3ccccc3)n2n1	.	/	/	.
CC(=O)N1CCN(c2ccc(NC(=O)c3ccc([N+](=O)[O-])o3)cc2Cl)CC1	?	6.51µM	3.26µM	?
Cc1ccc(S(=O)(=O)N2c3ccccc3-c3c(ssc3=S)C2(C)C)cc1	20.6µM	?	.	?
COc1cc(NC(=O)Cn2nc(C(F)(F)F)c3c2CCC3)cc(OC)c1OC	.	/	/	16µM
O=C(COC(=O)c1c2c(nc3ccccc13)/C(=C\c1ccco1)CC2)NC1CCCC1	/	.	.	/
Cc1cc(CN2CCN(CC(=O)Nc3cc(Cl)ccc3-n3cncn3)CC2)no1	.	.	.	.
COc1ccc(N(CC(=O)Nc2ccc(OC)cc2OC)S(=O)(=O)c2ccccc2)cc1	?	?	.	.
COC(=O)c1c(N)n(-c2cc(Cl)cc(Cl)c2)c2nc3ccccc3nc12	.	/	/	.
SMILES	KB-V1 cytotox	HT1080 IDH1KD tx	HT1080-NT tox	KB-3-1 tox
Cc1ccc(C)c(NC(=S)NNC(=O)c2csc(C)c2C)c1	.	.	.	.
Cc1nnc(SCc2nc3ccccc3s2)n1-c1ccccc1	.	.	.	.
O=C(C[N+]12CCCc3cccc(c31)CCC2)c1ccc2ccc3cccc4ccc1c2c34	.	/	/	?
CCNC(=S)NNC(=O)c1cc(-c2cccc(OCC)c2)nc2ccccc12	.	.	?	.
Cn1c(=O)c2c(nc(SCC(=O)NCc3ccc4c(c3)OCO4)n2Cc2ccc(Cl)cc2)n(C)c1=O	4.11µM	.	.	.
O=C(/C=C/c1cn(-c2ccccc2)nc1-c1cccnc1)c1ccco1	21µM	?	?	?
COc1ccc(/C=C/C(=O)c2ccc(OC)cc2OC)cc1	?	.	.	?
COc1ccc(NC(=O)Nc2nnc(C(C)C)s2)cc1	16.4µM	.	.	?
COc1ccc(CNC(=O)Nc2nc(C(N)Cc3ccc(Cl)cc3)cs2)cc1 (configuration not stated)	?	16.4µM	?	?
COc1ccc([C@H]2CN(c3ccc(OC)cc3)C(=O)[C@@H]2CC(=O)Nc2ccc(Br)cc2)cc1	16µM	.	.	?
C#CC(=O)N(c1cccc(OC)c1)C(C(=O)NC1CCCC1)c1cccs1 (configuration not stated)	.	40µM	0.25µM	.
O=C(Cn1ncc2c3ccccc3n(Cc3ccccc3F)c2c1=O)NCc1ccccc1Cl	.	/	/	.
COc1cc(OC)c2c(-c3cccc(-c4sccc4C(C)=O)c3)cc(=O)oc2c1	2.6µM	3.7µM	4.1µM	2.9µM
CCOC(=O)C1=C(C)NC(C)=C(C(=O)OCC)C1c1cccs1	?	.	.	.
CCc1nnc(NC(=O)C2CCN(c3cnccn3)CC2)s1	.	.	.	.
CCOC(=O)c1c(C)[nH]c(-c2csc(C)n2)c1C	?	.	.	.
COc1cc(CNC(=O)c2ccc3c(c2)N(C)C(=O)C2CCCCN32)cc(OC)c1OC (configuration not stated)	.	/	/	.
CCCCCCN1C[C@H](O)[C@@H](n2cc(-c3ccc(F)cc3)nn2)C[C@@H]1c1ccc(Cl)cc1	?	.	.	18.4µM
CC1(C)CC(NC(=O)c2coc(=O)c(Br)c2)CC(C)(C)N1	.	.	.	16.4µM
CCc1cccc(CC)c1NC(=O)CCS(=O)(=O)c1ccc2c(c1)CCN2C(C)=O	.	/	/	.
CN(C)c1ccc(-c2nn3c(-c4cc(-c5ccccc5)n[nH]4)nnc3s2)cc1	.	/	/	?
O=C1N(CCCCN2C(=O)C3(OCCO3)c3ccccc32)c2ccccc2C12OCCO2	.	.	.	.
CC1=NN(c2ccc(C)c(C)c2)C(=O)/C1=C\C=C\c1ccc([N+](=O)[O-])o1	.	16µM	?	?
O=C(c1nc[nH]c1C(=O)N1CCc2ccccc2C1)N1CCc2ccccc2C1	.	.	.	.
CCCCCc1ccc(-c2ccc(OC)cc2)nc1	.	.	.	.
SMILES	KB-V1 cytotox	HT1080 IDH1KD tx	HT1080-NT tox	KB-3-1 tox
COc1ccccc1N1CCN(C(=O)CN2C(=O)COc3ccc(S(=O)(=O)N4CCOCC4)cc32)CC1	.	/	/	.
COc1ccccc1Cc1c(-c2cccc(Br)c2)nc2ccc(Br)cn12	.	?	?	.
Cc1ccc(NC2=C(Cl)C(=O)OC2OC(=O)c2ccco2)cc1 (configuration not stated)	.	10µM	?	.
CC(C)(C)c1cc(NCc2ccccn2)n2ncc(-c3ccccc3)c2n1	?	21µM	?	.
O=C(Nc1ccc(F)c(F)c1)c1ccc(=O)n(Cc2ccc(F)cc2)c1	.	/	/	.
COc1ccc(Cn2c(=O)oc3ccc(C)cc32)cc1OC	?	.	.	.
Cc1ccc(Sc2c(C)nn(C(=O)COc3ccccc3)c2C)cc1	.	/	/	.
CC(C)(C)c1ccc(/C=C2\Oc3cc(O)ccc3C2=O)cc1	.	?	?	16µM
CCOc1ccc(-c2cc(CCCC(=O)NCCc3cc(OC)c(OC)c(OC)c3)no2)cc1	.	/	/	.
CCOc1ncccc1C(=O)N1CCN(c2cccc(C)c2C)CC1	?	0.18µM	0.18µM	1µM

Screens from PubChem.
